Our source for the binding signal values is paper PMC7862700, “An all-to-all approach to the identification of sequence-specific readers for epigenetic DNA modifications on cytosine”.

Holding throughout (assay): DAPPL (digital affinity profiling via proximity ligation, sequencing); 10 mM Tris-HCl pH 7.5, 50 mM NaCl, 1 mM DTT, 4% glycerol, room temperature, 30 min; GST-TFs on glutathione beads, 16-mer random dsDNA library, 0.1% formaldehyde crosslink after washing; high values mean tight binding
Experiment [1] concerns the target T1, FEV (Homo sapiens, UniProt Q99581 1-238).
T1 sequence: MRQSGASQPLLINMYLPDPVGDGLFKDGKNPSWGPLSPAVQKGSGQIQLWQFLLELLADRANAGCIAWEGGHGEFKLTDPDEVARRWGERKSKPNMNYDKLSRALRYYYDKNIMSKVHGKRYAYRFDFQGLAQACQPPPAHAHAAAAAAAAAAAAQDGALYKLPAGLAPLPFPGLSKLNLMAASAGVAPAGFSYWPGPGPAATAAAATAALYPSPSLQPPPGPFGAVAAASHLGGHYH
Particulars: protein: recombinant; tags: N-terminal GST; dsDNA, one strand shown. In outline:
(§1)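 Pools were built from human transcription factors expressed in yeast as GST fusions, captured on glutathione beads and DNA-barcoded, along with a tag-only sample. Incubation with 200 nmole of a 16-mer random double-stranded DNA library lasted 30 min at room temperature in Tris/NaCl/DTT/glycerol buffer, and was followed by washing, 0.1% formaldehyde crosslinking, proximity ligation, PCR amplification and Illumina NextSeq500 sequencing. Binding signal is the quotient of each hexamer's read frequency for a factor and its frequency for the tag-only sample.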

The target in experiment [2] is ETV5 (Homo sapiens, UniProt P41161 1-510). Particulars: protein: recombinant; tags: N-terminal GST; dsDNA, one strand shown. The method, boiled down:
as §1

Experiment [3] has as its target HSF1 (Homo sapiens, UniProt Q00613 1-529). Particulars: protein: recombinant; tags: N-terminal GST; chain copies: 3; dsDNA, one strand shown. The method, boiled down: as §1
The target of experiment [4] is T2, SPIC (Homo sapiens, UniProt Q8N5J4 1-248).
T2 sequence: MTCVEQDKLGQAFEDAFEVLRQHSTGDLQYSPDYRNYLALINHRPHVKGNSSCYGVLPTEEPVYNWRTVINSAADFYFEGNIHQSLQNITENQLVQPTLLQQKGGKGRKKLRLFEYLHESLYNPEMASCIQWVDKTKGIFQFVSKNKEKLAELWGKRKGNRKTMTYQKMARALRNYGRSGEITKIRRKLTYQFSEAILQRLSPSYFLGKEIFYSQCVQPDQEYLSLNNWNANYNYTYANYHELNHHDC
Particulars: protein: recombinant; tags: N-terminal GST; dsDNA, one strand shown. In outline: as §1

The target of experiment [5] is ELF4 (Homo sapiens, UniProt Q99607 1-663). Particulars: protein: recombinant; tags: N-terminal GST; dsDNA, one strand shown. The method, boiled down:
as §1

The target in experiment [6] is T3, ELK4 (Homo sapiens, UniProt P28324-2 1-405).
T3 sequence: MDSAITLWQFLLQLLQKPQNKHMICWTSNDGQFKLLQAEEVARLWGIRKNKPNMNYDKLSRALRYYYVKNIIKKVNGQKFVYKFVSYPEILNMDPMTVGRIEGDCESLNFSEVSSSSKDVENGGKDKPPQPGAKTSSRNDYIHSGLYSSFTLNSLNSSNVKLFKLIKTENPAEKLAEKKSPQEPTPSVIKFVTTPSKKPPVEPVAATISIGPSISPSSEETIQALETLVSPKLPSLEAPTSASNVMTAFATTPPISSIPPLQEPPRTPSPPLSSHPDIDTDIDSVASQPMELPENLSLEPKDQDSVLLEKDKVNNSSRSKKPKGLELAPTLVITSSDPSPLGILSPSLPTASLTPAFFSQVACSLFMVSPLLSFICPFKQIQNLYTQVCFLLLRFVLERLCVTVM
The following applies: protein: recombinant; tags: N-terminal GST; dsDNA, one strand shown. The method, boiled down:
as §1

In experiment [7] the target is T4, ETV2 (Homo sapiens, UniProt O00321 1-342).
T4 sequence: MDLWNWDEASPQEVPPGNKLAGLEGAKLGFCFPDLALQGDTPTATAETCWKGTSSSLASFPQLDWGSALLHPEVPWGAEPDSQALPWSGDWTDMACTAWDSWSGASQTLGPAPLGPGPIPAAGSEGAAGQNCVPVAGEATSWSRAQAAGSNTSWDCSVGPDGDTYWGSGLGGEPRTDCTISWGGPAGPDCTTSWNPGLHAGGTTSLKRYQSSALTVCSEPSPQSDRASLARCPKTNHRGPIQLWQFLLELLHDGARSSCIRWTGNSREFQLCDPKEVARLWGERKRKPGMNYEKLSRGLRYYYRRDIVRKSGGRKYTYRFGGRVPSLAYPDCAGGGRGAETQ
Particulars: protein: recombinant; tags: N-terminal GST; dsDNA, one strand shown. In outline: as §1

For experiment [8], the target named is T5, ELF3 (Homo sapiens, UniProt P78545 1-371).
T5 sequence: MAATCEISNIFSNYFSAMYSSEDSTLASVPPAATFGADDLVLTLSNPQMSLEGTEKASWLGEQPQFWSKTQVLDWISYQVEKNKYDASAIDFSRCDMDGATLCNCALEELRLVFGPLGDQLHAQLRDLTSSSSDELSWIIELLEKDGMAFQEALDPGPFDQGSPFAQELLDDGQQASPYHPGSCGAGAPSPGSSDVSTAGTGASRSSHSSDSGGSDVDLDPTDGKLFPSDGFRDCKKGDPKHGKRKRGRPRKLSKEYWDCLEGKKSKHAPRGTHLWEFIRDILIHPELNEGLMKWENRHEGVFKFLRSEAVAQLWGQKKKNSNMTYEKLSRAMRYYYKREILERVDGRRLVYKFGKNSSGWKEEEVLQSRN
Particulars: protein: recombinant; tags: N-terminal GST; dsDNA, one strand shown. In outline: as §1

For experiment [9], the target named is CRX (Homo sapiens, UniProt O43186 1-299). The following applies: protein: recombinant; tags: N-terminal GST; dsDNA, one strand shown. In outline:
as §1

Experiment [10] has as its target ETV1 (Homo sapiens, UniProt P50549 1-477). The following applies: protein: recombinant; tags: N-terminal GST; dsDNA, one strand shown. In outline:
as §1

For experiment [11], the target named is T6, ERF (Homo sapiens, UniProt P50548 1-548).
T6 sequence: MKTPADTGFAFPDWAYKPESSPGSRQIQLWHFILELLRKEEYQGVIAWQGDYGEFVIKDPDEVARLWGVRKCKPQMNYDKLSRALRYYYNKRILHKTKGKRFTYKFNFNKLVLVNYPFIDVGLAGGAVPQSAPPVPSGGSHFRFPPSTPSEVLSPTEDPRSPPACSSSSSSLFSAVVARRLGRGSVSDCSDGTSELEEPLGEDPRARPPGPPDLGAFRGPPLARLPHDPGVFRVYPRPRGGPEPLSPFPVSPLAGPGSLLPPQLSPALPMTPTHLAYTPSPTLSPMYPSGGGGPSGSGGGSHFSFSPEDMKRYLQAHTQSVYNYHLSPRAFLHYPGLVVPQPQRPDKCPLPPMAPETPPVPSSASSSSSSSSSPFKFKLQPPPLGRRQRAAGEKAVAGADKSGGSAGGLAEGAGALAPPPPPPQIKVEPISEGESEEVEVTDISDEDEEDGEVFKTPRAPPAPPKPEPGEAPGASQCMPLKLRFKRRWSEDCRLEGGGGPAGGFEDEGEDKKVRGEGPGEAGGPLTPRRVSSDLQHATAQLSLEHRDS
The following applies: protein: recombinant; tags: N-terminal GST; dsDNA, one strand shown. The method, boiled down: as §1

The target in experiment [12] is T7, ETV3L (Homo sapiens, UniProt Q6ZN32 1-361).
T7 sequence: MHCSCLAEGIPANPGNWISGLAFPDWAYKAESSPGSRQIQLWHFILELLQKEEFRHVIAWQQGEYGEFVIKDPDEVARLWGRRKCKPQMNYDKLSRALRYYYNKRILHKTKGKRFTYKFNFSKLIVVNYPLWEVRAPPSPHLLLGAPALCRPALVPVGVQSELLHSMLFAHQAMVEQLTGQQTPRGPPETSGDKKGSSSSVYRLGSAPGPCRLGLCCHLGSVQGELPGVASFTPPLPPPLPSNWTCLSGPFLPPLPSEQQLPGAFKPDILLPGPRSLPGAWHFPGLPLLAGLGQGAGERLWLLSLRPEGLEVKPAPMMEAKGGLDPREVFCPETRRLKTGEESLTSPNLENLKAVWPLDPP
The following applies: protein: recombinant; tags: N-terminal GST; dsDNA, one strand shown. In outline: as §1

In experiment [13] the target is T8, ETS2 (Homo sapiens, UniProt P15036 1-469).
T8 sequence: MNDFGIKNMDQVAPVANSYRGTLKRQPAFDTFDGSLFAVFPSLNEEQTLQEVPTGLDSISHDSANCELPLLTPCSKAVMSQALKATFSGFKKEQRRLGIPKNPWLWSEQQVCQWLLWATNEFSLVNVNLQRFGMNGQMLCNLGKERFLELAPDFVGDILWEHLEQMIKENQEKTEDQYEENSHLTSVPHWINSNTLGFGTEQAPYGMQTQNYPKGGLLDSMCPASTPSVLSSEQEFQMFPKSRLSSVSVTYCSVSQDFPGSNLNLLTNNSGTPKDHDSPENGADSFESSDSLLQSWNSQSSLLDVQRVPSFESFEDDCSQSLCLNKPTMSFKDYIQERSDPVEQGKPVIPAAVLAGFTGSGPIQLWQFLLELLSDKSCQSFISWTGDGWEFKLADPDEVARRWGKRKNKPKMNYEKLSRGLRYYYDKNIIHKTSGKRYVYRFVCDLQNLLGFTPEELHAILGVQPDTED
Particulars: protein: recombinant; tags: N-terminal GST; dsDNA, one strand shown. The method, boiled down:
as §1

In experiment [14] the target is T9, SPDEF (Homo sapiens, UniProt O95238 1-335).
T9 sequence: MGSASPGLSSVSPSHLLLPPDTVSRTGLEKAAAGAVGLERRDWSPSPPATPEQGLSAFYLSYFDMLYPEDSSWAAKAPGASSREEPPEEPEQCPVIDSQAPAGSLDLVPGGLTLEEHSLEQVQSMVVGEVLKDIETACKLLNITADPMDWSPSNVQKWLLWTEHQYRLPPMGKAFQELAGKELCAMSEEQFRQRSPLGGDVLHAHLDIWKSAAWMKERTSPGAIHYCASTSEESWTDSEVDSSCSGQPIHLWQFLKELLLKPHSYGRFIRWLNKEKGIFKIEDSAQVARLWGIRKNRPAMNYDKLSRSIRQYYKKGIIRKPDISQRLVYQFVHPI
Particulars: protein: recombinant; tags: N-terminal GST; dsDNA, one strand shown. The method, boiled down: as §1

Experiment [15] has as its target T10, ETV7 (Homo sapiens, UniProt Q9Y603 1-341).
T10 sequence: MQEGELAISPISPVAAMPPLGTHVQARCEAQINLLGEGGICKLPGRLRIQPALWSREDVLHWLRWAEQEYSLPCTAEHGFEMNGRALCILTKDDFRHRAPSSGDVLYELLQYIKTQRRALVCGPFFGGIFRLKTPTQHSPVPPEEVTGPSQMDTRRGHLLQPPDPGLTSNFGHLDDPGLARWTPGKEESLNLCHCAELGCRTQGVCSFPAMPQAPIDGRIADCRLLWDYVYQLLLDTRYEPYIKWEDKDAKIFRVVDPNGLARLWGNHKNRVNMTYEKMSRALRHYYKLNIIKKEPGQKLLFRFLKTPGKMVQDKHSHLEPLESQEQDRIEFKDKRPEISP
The following applies: protein: recombinant; tags: N-terminal GST; dsDNA, one strand shown. The method, boiled down:
as §1

The target in experiment [16] is T11, ELF5 (Homo sapiens, UniProt Q9UKW6-2 1-255).
T11 sequence: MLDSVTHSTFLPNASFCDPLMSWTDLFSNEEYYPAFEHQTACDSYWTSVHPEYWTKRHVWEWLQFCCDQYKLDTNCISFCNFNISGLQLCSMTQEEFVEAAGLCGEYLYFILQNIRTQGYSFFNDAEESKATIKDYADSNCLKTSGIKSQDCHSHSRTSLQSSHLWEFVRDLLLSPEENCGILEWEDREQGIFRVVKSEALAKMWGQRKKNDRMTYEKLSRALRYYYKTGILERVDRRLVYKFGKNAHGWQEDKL
Particulars: protein: recombinant; tags: N-terminal GST; dsDNA, one strand shown. In outline: as §1

Experiment [17] concerns the target T12, ETV3 (Homo sapiens, UniProt P41162-2 1-143).
T12 sequence: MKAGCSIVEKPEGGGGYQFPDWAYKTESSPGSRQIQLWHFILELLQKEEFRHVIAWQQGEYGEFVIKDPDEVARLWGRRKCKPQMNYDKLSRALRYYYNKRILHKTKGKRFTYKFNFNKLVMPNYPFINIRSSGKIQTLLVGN
Particulars: protein: recombinant; tags: N-terminal GST; dsDNA, one strand shown. In outline: as §1

Experiment [18] addresses ETV6 (Homo sapiens, UniProt P41212 1-452). The following applies: protein: recombinant; tags: N-terminal GST; dsDNA, one strand shown. In outline: as §1

Chain of ETV5 (P41161 whole entry): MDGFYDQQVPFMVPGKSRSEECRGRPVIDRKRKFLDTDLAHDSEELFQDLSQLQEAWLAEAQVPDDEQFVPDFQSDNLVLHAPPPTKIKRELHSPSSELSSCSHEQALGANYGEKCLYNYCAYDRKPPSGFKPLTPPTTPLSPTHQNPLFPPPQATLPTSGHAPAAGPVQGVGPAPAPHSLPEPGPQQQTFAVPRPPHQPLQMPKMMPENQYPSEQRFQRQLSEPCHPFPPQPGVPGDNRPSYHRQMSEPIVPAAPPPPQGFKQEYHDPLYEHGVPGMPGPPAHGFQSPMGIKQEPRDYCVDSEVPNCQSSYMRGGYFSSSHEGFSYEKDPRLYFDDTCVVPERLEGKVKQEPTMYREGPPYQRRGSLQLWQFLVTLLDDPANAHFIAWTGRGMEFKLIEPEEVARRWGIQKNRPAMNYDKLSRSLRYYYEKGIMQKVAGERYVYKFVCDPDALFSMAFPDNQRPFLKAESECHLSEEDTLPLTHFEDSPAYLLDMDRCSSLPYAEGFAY
Chain of ETV1 (P50549 whole entry): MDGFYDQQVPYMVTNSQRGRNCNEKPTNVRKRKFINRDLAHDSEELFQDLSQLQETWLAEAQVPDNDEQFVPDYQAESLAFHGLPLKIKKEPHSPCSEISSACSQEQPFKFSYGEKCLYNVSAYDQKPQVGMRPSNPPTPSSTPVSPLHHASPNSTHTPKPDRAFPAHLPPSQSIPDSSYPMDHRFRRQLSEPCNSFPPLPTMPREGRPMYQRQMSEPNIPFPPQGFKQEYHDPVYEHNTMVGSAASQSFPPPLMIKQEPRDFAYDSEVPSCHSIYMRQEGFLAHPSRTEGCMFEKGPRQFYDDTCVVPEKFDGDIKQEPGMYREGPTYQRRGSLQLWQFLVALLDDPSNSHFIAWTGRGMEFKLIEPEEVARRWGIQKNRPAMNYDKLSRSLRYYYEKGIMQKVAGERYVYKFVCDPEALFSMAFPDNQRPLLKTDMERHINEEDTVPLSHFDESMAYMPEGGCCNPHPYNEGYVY
Chain of HSF1 (Q00613 whole entry): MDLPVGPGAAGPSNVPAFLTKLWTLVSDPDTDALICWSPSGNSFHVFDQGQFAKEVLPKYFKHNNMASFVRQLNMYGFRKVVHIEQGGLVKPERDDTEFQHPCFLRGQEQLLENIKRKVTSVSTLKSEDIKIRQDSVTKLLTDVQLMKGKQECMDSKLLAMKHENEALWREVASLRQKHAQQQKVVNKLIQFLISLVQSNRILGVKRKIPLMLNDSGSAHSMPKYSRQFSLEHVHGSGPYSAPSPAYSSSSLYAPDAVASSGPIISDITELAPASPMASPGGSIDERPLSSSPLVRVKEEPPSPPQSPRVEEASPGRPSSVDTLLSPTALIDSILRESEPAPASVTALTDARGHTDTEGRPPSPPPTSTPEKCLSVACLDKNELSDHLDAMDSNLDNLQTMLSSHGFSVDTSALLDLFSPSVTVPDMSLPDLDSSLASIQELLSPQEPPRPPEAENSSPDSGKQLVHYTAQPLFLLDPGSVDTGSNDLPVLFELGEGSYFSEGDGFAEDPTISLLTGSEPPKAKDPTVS
Chain of ETV6 (P41212 whole entry): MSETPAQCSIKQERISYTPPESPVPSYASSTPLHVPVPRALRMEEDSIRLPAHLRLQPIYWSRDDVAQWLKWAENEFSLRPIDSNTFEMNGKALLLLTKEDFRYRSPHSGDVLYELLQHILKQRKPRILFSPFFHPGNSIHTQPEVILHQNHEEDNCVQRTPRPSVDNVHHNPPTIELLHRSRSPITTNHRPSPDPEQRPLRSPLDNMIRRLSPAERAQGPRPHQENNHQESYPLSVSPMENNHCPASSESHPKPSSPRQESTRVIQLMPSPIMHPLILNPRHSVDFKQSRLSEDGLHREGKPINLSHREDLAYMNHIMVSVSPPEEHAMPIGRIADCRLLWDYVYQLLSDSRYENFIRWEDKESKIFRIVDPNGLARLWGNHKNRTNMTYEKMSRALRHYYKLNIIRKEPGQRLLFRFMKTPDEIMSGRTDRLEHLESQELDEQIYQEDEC
Chain of ELF4 (Q99607 whole entry): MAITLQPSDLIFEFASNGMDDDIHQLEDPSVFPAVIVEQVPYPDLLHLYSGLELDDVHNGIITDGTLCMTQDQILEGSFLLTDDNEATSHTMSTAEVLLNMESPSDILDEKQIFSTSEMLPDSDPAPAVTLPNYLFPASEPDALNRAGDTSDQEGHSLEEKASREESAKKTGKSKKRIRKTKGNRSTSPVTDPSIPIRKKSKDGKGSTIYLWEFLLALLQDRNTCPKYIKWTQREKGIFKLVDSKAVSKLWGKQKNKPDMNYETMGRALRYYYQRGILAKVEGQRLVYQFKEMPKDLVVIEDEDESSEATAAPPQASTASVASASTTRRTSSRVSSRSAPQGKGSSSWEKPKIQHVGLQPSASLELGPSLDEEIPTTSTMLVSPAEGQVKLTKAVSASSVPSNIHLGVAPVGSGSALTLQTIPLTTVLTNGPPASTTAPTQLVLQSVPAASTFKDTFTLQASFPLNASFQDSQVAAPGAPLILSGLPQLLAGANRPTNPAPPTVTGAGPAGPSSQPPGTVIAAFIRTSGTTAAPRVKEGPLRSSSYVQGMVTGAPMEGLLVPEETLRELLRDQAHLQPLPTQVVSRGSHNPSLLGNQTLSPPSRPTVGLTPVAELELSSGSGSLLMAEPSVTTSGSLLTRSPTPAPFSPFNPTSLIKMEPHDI
Chain of CRX (O43186 whole entry): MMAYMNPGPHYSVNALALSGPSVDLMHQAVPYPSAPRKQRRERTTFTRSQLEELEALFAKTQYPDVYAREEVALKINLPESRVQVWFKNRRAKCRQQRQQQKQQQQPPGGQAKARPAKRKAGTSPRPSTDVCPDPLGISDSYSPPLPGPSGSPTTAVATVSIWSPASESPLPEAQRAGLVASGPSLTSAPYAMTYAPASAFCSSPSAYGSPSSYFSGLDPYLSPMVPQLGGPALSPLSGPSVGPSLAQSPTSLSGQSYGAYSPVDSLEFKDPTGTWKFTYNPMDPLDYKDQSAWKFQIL

In the case of GCTCCC, the binding signal in experiment [1] is 1.28 fold enrichment (6-mer frequency, TF over GST control); in [2] it was 1.39 fold enrichment (6-mer frequency, TF over GST control); in [3], 1.07 fold enrichment (6-mer frequency, TF over GST control); in [4] it was 1.16 fold enrichment (6-mer frequency, TF over GST control); in [5], 1.32 fold enrichment (6-mer frequency, TF over GST control); in [6], 1.4 fold enrichment (6-mer frequency, TF over GST control). Also, the binding signal in experiment [7] is 1.32 fold enrichment (6-mer frequency, TF over GST control); in [8] it was 1.35 fold enrichment (6-mer frequency, TF over GST control); in experiment [9] it was 1.04 fold enrichment (6-mer frequency, TF over GST control); in experiment [10], 1.24 fold enrichment (6-mer frequency, TF over GST control); in experiment [11] it was 1.29 fold enrichment (6-mer frequency, TF over GST control); in experiment [12] it was 1.27 fold enrichment (6-mer frequency, TF over GST control). The binding signal in [13] is 1.35 fold enrichment (6-mer frequency, TF over GST control); in experiment [14], 1.47 fold enrichment (6-mer frequency, TF over GST control); in [15], 1.31 fold enrichment (6-mer frequency, TF over GST control); in experiment [16], 1.33 fold enrichment (6-mer frequency, TF over GST control); in experiment [17], 1.21 fold enrichment (6-mer frequency, TF over GST control); in [18], 1.25 fold enrichment (6-mer frequency, TF over GST control).
